Activity calls are given as the source filed them.
Columns and labels:
[1] = anti-His antibody binders, primary screen, artefact control for SMM control protein annotation, biochemical, small-molecule microarray, 635 nm fluorescence (AID 1128); settings: anti-His Alexa647 antibody binding, higher = more signal;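 further: score merges feature fluorescence with signal-to-noise for each printed compound spot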
[2] = system: Human papillomavirus type 1a E7 protein (residues 1-88); test: HPV1a E7 small-molecule binders, primary screen, biochemical, small-molecule microarray, residues 1-88, 635 nm (AID 1129); settings: small-molecule microarray binding, fluorescence 635 nm; higher = more signal
[3] = biological target: Focal adhesion kinase 1 (Homo sapiens) (UniProt Q05397); test: small-molecule microarray binders of FAK, primary screen, biochemical, 635/667 nm fluorescence, BSA, DTT (AID 1130); settings: PTK2 binding, 635 nm fluorescence, higher = more signal;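 further: composite of spot emission at 667 nm and signal to noise over triplicate slides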
Sequence of Focal adhesion kinase 1 (Homo sapiens) (Q05397 whole entry, looked up): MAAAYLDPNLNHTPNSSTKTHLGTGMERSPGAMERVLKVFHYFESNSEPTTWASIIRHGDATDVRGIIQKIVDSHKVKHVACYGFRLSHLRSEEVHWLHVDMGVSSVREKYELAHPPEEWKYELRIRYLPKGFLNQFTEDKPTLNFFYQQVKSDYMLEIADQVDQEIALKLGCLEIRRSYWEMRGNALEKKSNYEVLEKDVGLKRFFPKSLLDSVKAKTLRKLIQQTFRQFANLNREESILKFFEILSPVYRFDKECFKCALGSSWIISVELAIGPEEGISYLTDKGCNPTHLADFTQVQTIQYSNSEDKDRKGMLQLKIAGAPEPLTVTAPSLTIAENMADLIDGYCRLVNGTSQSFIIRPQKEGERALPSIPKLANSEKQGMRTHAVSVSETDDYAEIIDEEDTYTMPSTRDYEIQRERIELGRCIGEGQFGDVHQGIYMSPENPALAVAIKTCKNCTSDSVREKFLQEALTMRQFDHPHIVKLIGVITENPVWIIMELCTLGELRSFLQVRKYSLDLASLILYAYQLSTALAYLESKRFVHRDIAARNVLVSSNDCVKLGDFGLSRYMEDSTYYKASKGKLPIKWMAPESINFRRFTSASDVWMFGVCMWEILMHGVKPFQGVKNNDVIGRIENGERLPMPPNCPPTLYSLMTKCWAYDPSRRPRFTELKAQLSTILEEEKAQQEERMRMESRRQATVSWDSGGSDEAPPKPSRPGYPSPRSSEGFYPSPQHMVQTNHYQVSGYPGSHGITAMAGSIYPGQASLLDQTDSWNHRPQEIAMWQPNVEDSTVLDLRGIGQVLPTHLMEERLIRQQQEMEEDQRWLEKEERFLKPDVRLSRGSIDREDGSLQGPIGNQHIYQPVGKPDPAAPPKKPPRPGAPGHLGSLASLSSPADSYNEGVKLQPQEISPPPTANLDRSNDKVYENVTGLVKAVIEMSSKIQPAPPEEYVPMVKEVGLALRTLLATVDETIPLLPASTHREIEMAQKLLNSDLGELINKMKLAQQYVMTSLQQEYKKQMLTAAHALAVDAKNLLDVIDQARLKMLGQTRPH

[4] = system: Fibrinogen (Alexa647-labelled); test: fibrinogen binders on compound microarrays, profiling panel, artefact control for SMM control-protein annotation, biochemical, small-molecule microarray, 635/667 nm fluorescence (AID 1131); settings: fibrinogen-A647 binding fluorescence, higher = more signal;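 further: z-score merges 667 nm fluorescence with per-spot signal-to-noise over triplicate slides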
[5] = biological target: Follistatin (Homo sapiens) (UniProt P19883); test: follistatin binders on small-molecule microarrays, primary screen, biochemical, small-molecule microarray, 635/667 nm fluorescence (AID 1132); settings: FST binding, 635 nm fluorescence, higher = more signal
Sequence of Follistatin (Homo sapiens) (P19883 whole entry, looked up): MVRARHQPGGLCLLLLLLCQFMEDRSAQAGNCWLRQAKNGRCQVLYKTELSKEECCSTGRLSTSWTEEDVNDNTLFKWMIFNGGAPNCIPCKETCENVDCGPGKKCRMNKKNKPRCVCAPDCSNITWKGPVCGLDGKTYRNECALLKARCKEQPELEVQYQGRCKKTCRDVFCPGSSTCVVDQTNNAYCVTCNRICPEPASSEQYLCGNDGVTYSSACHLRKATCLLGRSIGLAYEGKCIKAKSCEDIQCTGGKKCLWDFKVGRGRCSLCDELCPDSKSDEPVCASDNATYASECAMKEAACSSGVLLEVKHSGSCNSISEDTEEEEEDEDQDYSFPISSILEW

[6] = biological target: Fibroblast growth factor 2 (Homo sapiens) (UniProt P09038); test: FGF2 binders on small-molecule microarrays, primary screen, biochemical, small-molecule microarray, 635/667 nm fluorescence (AID 1133); settings: small-molecule microarray binding, FGF2, fluorescence 635/667; higher = more signal
Sequence of Fibroblast growth factor 2 (Homo sapiens) (P09038 whole entry, looked up): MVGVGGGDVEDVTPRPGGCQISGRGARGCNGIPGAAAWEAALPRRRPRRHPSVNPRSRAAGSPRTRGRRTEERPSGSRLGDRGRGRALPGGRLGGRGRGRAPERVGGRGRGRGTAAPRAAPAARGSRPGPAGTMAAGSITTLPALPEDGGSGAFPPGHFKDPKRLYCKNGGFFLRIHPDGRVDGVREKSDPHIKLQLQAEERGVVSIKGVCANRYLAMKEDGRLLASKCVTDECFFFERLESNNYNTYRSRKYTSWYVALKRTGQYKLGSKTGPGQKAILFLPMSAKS

[7] = mitochondrial membrane potential change in A549 cells, profiling panel, cell-based, JC-1 fluorescence, basal, 24 h, 100 nL (AID 1138); settings: higher = more signal;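 further: A549 lung adenocarcinoma cells under basal conditions with no added stimulus; test concentration not given here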
Lefty1 = Lefty1 binders on small-molecule microarrays, primary screen, biochemical, small-molecule microarray, 635/667 nm fluorescence (AID 1139); settings: small-molecule microarray binding, fluorescence 635/667; higher = more signal
[8] = system: wheat germ agglutinin (Triticum aestivum), Alexa647-labelled; test: wheat germ agglutinin binders on compound microarrays, profiling panel, artefact control for SMM control-protein annotation, biochemical, small-molecule microarray, 635/667 nm fluorescence (AID 1140); settings: WGA-A647 binding, 635 nm fluorescence, higher = more signal;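 further: score merges 667 nm feature emission with signal to noise over triplicate slides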
[9] = biological target: Luciferin 4-monooxygenase (Photinus pyralis) (UniProt P08659); test: firefly luciferase enzyme inhibitors, primary screen, biochemical, luminescence, purified enzyme, 2006 set (AID 1141); settings: SteadyGlo luminescence, 30 min, higher = more signal, called active from +8 up or from −8 down;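 further: cell-free assay with purified firefly luciferase at 100 ng per well in PBS; test concentration not given here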
Sequence of Luciferin 4-monooxygenase (Photinus pyralis) (P08659 whole entry, looked up): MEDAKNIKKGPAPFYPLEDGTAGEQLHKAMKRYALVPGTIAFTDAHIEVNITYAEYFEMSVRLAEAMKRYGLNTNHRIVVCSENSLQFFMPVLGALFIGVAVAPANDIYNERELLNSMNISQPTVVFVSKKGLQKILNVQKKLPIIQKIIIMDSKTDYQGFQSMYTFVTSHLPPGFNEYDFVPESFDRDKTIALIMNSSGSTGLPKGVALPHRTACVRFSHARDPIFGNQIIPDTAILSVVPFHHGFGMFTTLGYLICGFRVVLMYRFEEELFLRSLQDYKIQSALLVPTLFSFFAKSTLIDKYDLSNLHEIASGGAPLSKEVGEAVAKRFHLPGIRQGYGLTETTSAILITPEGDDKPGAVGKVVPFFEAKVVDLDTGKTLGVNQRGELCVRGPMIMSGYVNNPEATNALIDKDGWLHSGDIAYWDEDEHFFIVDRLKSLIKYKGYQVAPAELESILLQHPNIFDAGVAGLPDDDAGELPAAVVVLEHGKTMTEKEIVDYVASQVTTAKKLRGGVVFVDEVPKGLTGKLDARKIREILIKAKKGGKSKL

Row | SMILES | composite z-score [1] | composite z-score [2] | composite z-score [3] | composite z-score [4] | composite z-score [5] | composite z-score [6] | z-score [7] | composite z-score (Lefty1) | composite z-score [8] | z-score [9]
1 | C=CCC(OC(C)=O)[C@@H]1[C@@H](N(Cc2ccc(-c3ccccc3)cc2)C(=O)c2ccc(-c3ccccc3)cc2)c2cc(OCCCO)ccc2N1C(=O)Cc1ccc2ccccc2c1 (stereo not given in full) | 1.13 | -0.0959 | -0.0802 | 0.51 | 0.456 | -0.275 | 0.857 | 0.211 | 0.0685 | -0.785 (inactive)
2 | COC(=O)[C@@]1(Cc2ccccc2)N=C(c2ccc(OCCCO)cc2)O[C@H]1c1ccccc1 | 2.44 | 1.2 | 0.428 | -0.381 | 0.385 | 1.65 | -0.56 | -0.63 | 0.609 | -5.51 (inactive)
3 | C=C[C@@H](COC(=O)OC(C)(C)C)N(Cc1ccc(OC)cc1)S(=O)(=O)c1ccc(Br)cc1 | 1.03 | 1.11 | 0.43 | 0.731 | 0.844 | 0.683 | 3.28 | 0.9 | 0.285 | -0.694 (inactive)
4 | COc1ccccc1CN1C(=O)c2ccccc2[C@@H](C(=O)NC2CC2)[C@@H]1c1ccc(CO)cc1 | 2.77 | 1.23 | 0.344 | 0.725 | 1.42 | 1.66 | 1.76 | 1.5 | 0.85 | -0.659 (inactive)
5 | O=C1C[C@@](C(=O)NC2CC2)(c2ccc([N+](=O)[O-])cc2)[C@@H](c2ccc(CO)cc2I)N1C1CCCCC1 | 0.342 | 1.24 | -0.109 | 0.895 | 1.24 | 1.27 | 1.75 | 1.14 | 0.587 | -0.234 (inactive)
6 | CC(CO)N1C(=O)[C@@H]2C3C(=O)OCCC/C=C\[C@H]3OC23C=CCN(C(C)(C)C)C(=O)[C@@H]13 (stereo not given in full) | -0.286 | -0.615 | -0.05 | -0.47 | 0.122 | -0.0209 | -0.0344 | 0.476 | -0.452 | -0.562 (inactive)
7 | COc1ccc(C(=O)Nc2ccc(CN3C(=O)[C@]4(O[C@H](CCO)[C@@H]([Si](C)(C)c5ccc(OC)cc5)[C@@H]4C)c4ccccc43)cc2)cc1 | 0.215 | 1.06 | 0.246 | 0.599 | 0.995 | 0.894 | -1.41 | 1.36 | 0.526 | 0.362 (inactive)
8 | C=C(CCCC)/C(=C/C[C@H](OC(=O)c1ccncc1)c1ccccc1OCCO)c1cnc2ccccc2c1 | 0.997 | 1.08 | 0.166 | 0.47 | 1.27 | 0.912 | 0.957 | 1.14 | 1.14 | -0.372 (inactive)
9 | C=CCOC(=O)[C@H]1[C@@H]2C(=O)O[C@@H](c3ccccc3)[C@@H](c3ccccc3)N2[C@@H](c2ccc(OCCOC(=O)[C@H]3C[C@H]4C(=O)N[C@@H](CCCCNC(C)=O)C(=O)N4[C@H]3c3ccc(O)cc3)cc2)[C@]12C(=O)Nc1ccc(I)cc12 | 0.748 | 0.885 | 0.169 | 0.332 | 1.35 | 1.46 | -0.804 | 1.42 | 0.105 | -2.16 (inactive)
10 | Cc1ccc(S[C@]2(C(=O)NCCCN(C)C)CC(=O)N(Cc3ccccc3C(F)(F)F)[C@@H]2c2ccc(CO)cc2)cc1 | -1.09 | -0.935 | -0.157 | 0.109 | -0.85 | -0.45 | 0.566 | -0.853 | 0.427 | -0.903 (inactive)
11 | CN(C)C(=O)[C@]1(Cc2ccccc2N=[N+]=[N-])N=C(c2ccc(OCCCO)cc2)O[C@@H]1c1ccccc1N=[N+]=[N-] | 2.42 | 1.18 | 0.646 | 1.01 | 1.27 | 1.26 | 1.1 | 0.513 | 1.21 | -3.94 (inactive)
12 | COC(=O)[C@@]1(CCS(=O)(=O)c2ccccc2)N=C(c2ccc(OCCCO)cc2)O[C@H]1c1ccccc1CN=[N+]=[N-] | 2.29 | 1.19 | 1.46 | 0.755 | 1.31 | 0.55 | -0.229 | 0.279 | 1.01 | -0.282 (inactive)
13 | CC(C)C(=C=CC[C@@H](O)c1ccc(OCCO)cc1)C[C@@H](O)COCc1ccccc1 | -0.547 | 0.948 | 0.0144 | 0.602 | 1.36 | 1.46 | 0.922 | 1.58 | 0.225 | -1.3 (inactive)
14 | CC(C)C(O)C1C=CC2C(=O)NC(=O)C2N1Nc1ccc(Cl)cc1Cl (stereo not given) | 1.03 | 1.19 | 1.08 | 0.921 | 0.345 | -0.292 | -0.518 | -0.556 | 1.35 | -0.089 (inactive)
15 | CN1C(=O)C2C=CC(C(O)c3ccccc3)N(N(c3ccccc3)c3ccccc3)C2C1=O (stereo not given) | 1.95 | -0.54 | 0.112 | 0.384 | 1.34 | -0.0637 | -0.516 | 0.03 | 0.489 | 1.07 (inactive)
16 | CC(C)[Si](C#Cc1ccc(Oc2ccccc2)cc1)(O[Si](C#Cc1ccc(Oc2ccccc2)cc1)(C(C)C)C(C)C)C(C)C | 1.69 | 0.701 | 0.0273 | 0.654 | 0.218 | 0.925 | 0.108 | 1.07 | 0.372 | -0.637 (inactive)
17 | CC(C)OC(=O)C=C1C[C@@H](c2ccccn2)O[C@@H](c2ccccn2)O1 | 0.772 | -0.0007 | -0.19 | 0.0108 | 1.34 | 0.935 | 0.0752 | 1.53 | 0.372 | 0.633 (inactive)
18 | C=CCNC(=O)[C@H]1[C@@H]2C(=O)O[C@@H](c3ccccc3)[C@@H](c3ccccc3)N2[C@@H](c2ccccc2OCCO)[C@]12C(=O)Nc1ccc(C#CCC(C(=O)OC)C(=O)OC)cc12 | 1.46 | 1.26 | 0.412 | 0.931 | 1.35 | 1.27 | 0.627 | 1.25 | 1.28 | 0.62 (inactive)
19 | O=C1C2C=CC(C(O)c3cc(C(F)(F)F)cc(C(F)(F)F)c3)N(n3cnnc3)C2C(=O)N1Cc1ccccc1 (stereo not given) | 0.955 | -0.269 | -0.176 | 0.889 | -0.192 | -0.794 | -1.57 | -0.264 | 1.05 | 1.46 (inactive)
20 | O=C1c2ccccc2[C@](Cc2ccccc2I)(C(=O)NCCN2CCOCC2)[C@H](c2ccc(CO)cc2)N1Cc1ccccc1Cl | 2.09 | 1.16 | 0.0936 | 0.929 | 1 | 1.23 | 1.87 | 0.526 | 1.08 | -0.593 (inactive)
21 | C=C(COC)/C(=C/C[C@H](OC(C)=O)c1ccc(CO)o1)c1cc(C(=O)OC)ccc1OC | 0.795 | 0.516 | 0.0348 | 0.255 | 0.435 | -0.1 | -0.91 | 0.57 | -0.199 | -0.769 (inactive)
22 | C[C@H]1NC(=O)[C@@]23C(=O)N[C@@H](Cc4ccccc4)C2[C@H](C)[C@@]2(C)O[C@H]2C3/C=C/C/C=C\CNC(=O)[C@@H]2CCCN2C1=O (stereo not given in full) | -0.224 | 0.303 | 0.0122 | 0.859 | 1.05 | 0.692 | 0.419 | 0.946 | 0.765 | 0.193 (inactive)
23 | COCCOC(=O)N1C(=O)[C@@]2(c3cc(C#CCCO)ccc31)[C@H](C(=O)N1CCCCCCC1)[C@H]1C(=O)O[C@H](c3ccccc3)[C@H](c3ccccc3)N1[C@@H]2c1ccc(OCCO)cc1 | 1.19 | 1.2 | 0.959 | 0.769 | 1.4 | 1.51 | -0.821 | 1.6 | 1.35 | 0.242 (inactive)
24 | COc1cc(Br)cc(C(O)C2C=CC3C(=O)N(C)C(=O)C3N2N2CCCCC2)c1OC (stereo not given) | 0.286 | 0.665 | 0.446 | -0.83 | -1.02 | -1.38 | -0.85 | -1.12 | -0.0965 | -0.141 (inactive)
25 | COCCOC(=O)N1C(=O)[C@@]2(c3ccccc31)[C@H](c1ccccc1OCCO)N1[C@H](c3ccccc3)[C@H](c3ccccc3)OC(=O)[C@H]1[C@@H]2C(=O)N1CCN(c2ncccn2)CC1 | 1.22 | 1.15 | 0.1 | 0.64 | 0.755 | 0.385 | -1.21 | 0.962 | 1.1 | -0.388 (inactive)
26 | C=CCOC(=O)[C@H]1[C@@H]2C(=O)O[C@@H](c3ccccc3)[C@@H](c3ccccc3)N2[C@@H](c2ccc(OCCOC(=O)[C@@H]3C[C@@H]4C(=O)N[C@@H](CC(C)C)C(=O)N4[C@@H]3c3ccc(O)cc3)cc2)[C@]12C(=O)Nc1ccccc12 | 2.05 | 1.21 | 0.289 | 0.78 | 1.39 | 1.83 | -1.56 | 1.54 | 0.232 | -0.0838 (inactive)
27 | COCCOC(=O)N1C(=O)[C@@]2(c3cc(C#CCC(C(=O)OC)C(=O)OC)ccc31)[C@H](C(=O)Nc1nc3ccccc3s1)[C@H]1C(=O)O[C@H](c3ccccc3)[C@H](c3ccccc3)N1[C@@H]2c1ccccc1OCCO | 1.41 | 1.22 | 0.714 | 0.965 | 0.602 | 0.579 | -2.07 | 0.275 | 1.2 | -1.56 (inactive)
